Source: PubChem BioAssay AID2314 (National Center for Advancing Translational Sciences (NCATS), 2010)
The whole screen tested about 300,000 compounds, of which about 37,000 (12%) were called active. The sample as a whole holds a higher share of actives than the screen did. Values without a mark were called inactive. Cut-off read from the data, not from the text of the source: active = max response mostly above about 13% (no sharp cut-off); inactive = mostly below about 14%.

Assay: Cycloheximide Counterscreen for Small Molecule Inhibitors of Shiga Toxin; note: read at 38.3 µM for the half of the compounds with a filed dose; 0% is about no effect
Conditions: cell reporter, cycloheximide protein synthesis inhibition counterscreen; active compounds read high

Point of comparison: `CCOC(=O)c1cn(Cc2cccc(C)c2)nn1`, max response -0.759%. Against it:
- O=C(Cc1ccccc1)Nc1c(Cl)ccc2nsnc12 — higher, -0.56%
- CCOC(=O)c1c(S(=O)(=O)NCC(=O)Nc2ccc(C)cc2)c(C)n(C)c1C — higher, -0.626%
- COC(=O)c1cc(NS(=O)(=O)c2ccc3c(c2)c(=O)n(C)c(=O)n3C)cc(C(=O)OC)c1 — lower, -10.6%
- Cc1cccc(N(C(=O)c2csnn2)C(C(=O)NCc2ccccc2)c2ccncc2)c1 (stereo not given) — lower, -3.2%
- COc1ccc(S(=O)(=O)N2CCC(C(=O)NCc3ccco3)CC2)cc1C — lower, -1.76%
- Cc1ccccc1C(OCCN(C)C)C1CCCCC1 (stereo not given) — lower, -3.58%
- COc1ccc(NS(=O)(=O)c2cc(NC(=O)C3CCCCC3)ccc2N2CCOCC2)cc1 — lower, -4.24%
- CC(C)CNc1ncnc2c1cnn2Cc1ccc(Cl)cc1 — lower, -1.18%
- CC(NC(=S)NNS(=O)(=O)c1ccc(C(C)(C)C)cc1)c1ccccc1 (stereo not given) — lower, -3.09%
- CC(C)CC(NC(=O)C1CCCN1C(=O)[C@@H](C)NC(=O)OCc1ccccc1)C(=O)NCC(N)=O (stereo not given in full) — higher, 18.5%
- COCC(=O)N1CCCC(C(=O)c2ccc(C(F)(F)F)cc2)C1 (stereo not given) — higher, 2.21%
- COc1ccc(CNC(=O)Cc2ccc(-c3ccccc3)cc2)cc1OC — lower, -3.24%
- CCn1cc(C(=O)NCCC(=O)NCCO)c(=O)c2cc3c(cc21)OCO3 — lower, -3.2%
- O=C(NCc1nnc(SCC(=O)N2CCCCCC2)o1)c1ccc(F)cc1 — higher, -0.334%
- CC[C@@H]1Cc2cc(O)ccc2C2=C1c1ccc(O)cc1C[C@H]2CC — lower, -6.86%
- C=CCSc1nnc(N2C(=O)C(O)=C(C(=O)c3ccco3)C2c2ccc(F)cc2)s1 (stereo not given) — higher, 1.8%
- COc1cc(C2C(C(=O)c3ccco3)=C(O)C(=O)N2c2cc(C)on2)ccc1OCc1ccccc1 (stereo not given) — lower, -4.25%
- CCOC(=O)C1CCCN(CCSc2ccc(C)cc2)C1 (stereo not given) — higher, 0.771%
- O=C(NC1CCCC1)C(c1ccco1)N(C(=O)c1ccco1)c1ccc(F)cc1 (stereo not given) — lower, -3.92%
- Cc1cc(F)ccc1NC(=O)C(C)n1c2ccccc2c2nc(=O)cc(C)n21 (stereo not given) — lower, -0.783%
- CSc1cccc(NC(=S)N(Cc2ccccc2)Cc2ccccn2)c1 — higher, 7.83%
- Cn1c(CC(=O)Nc2ccc(F)cc2)nnc1SCC(=O)NC1CCCCC1 — lower, -1.89%
- CCOC(=O)C1(Cc2cccc(OC)c2)CCCN(S(=O)(=O)c2cccnc2)C1 (stereo not given) — lower, -3.01%
- CCOC(=O)C1(Cc2cccc(OC)c2)CCN(C(C)COC)CC1 (stereo not given) — higher, 12.7%
- CN(C)C(CNC(=O)c1cccc(C#N)c1)c1ccco1 (stereo not given) — higher, 8.17%
- CCN(c1ccccc1)S(=O)(=O)c1ccc(NC(=O)C(C)(C)C)cc1 — lower, -3.17%
- O=C(CCl)Nc1cccc(CP(=O)(c2ccccc2)c2ccccc2)c1 — lower, -1.7%
- COCC(=O)Nc1ccc(Br)cc1 — lower, -0.947%
- CS(=O)(=O)N(CC(=O)Nc1ccc(F)cc1)C1CCCCC1 — lower, -2.39%
- COC(=O)c1sc(N2CCN(Cc3ccccc3)CC2)nc1N — lower, -1.52%
- O=C(Nc1c2c(nn1-c1ccccc1)CS(=O)(=O)C2)C1CCCC1 — lower, -1.45%
- N#C/C(=C\c1ccc(-c2cccc([N+](=O)[O-])c2)o1)C(=O)NCCN1CCOCC1 — higher, 2.05%
- O=[N+]([O-])c1ccccc1SNc1ccccn1 — higher, 0.9%
- CC(C)(C)NC(=O)c1cc(NC(=O)c2ccco2)cc(NC(=O)c2ccco2)c1 — lower, -2.77%
- COc1ccc(N(CC(=O)NC(C)(C)C)C(=O)c2ccco2)cc1 — higher, 1.33%
- COc1cc(S(=O)(=O)N2CCN=C2c2ccccc2)ccc1Cl — higher, 3.04%
- CC(=O)c1nn(-c2cccc(Br)c2)cc1C(=O)c1cccc2ccccc12 — higher, 4.07%
- Cc1ccc(S(=O)(=O)N(CC(=O)NCCSC2CCCCC2)c2ccccc2F)cc1 — lower, -3.31%
- NS(=O)(=O)c1ccc(CCNc2nc(C(F)(F)F)nc3ccccc23)cc1 — higher, -0.703%
- COc1ccc(CCNC(=O)CSCc2ccc(Br)cc2)cc1OC — higher, 1.16%
- CN(C(=O)Nc1ccc(Cl)cc1)n1cnc2ccccc2c1=O — higher, 3.38%
- Cn1c(SCC(=O)Nc2ccc(Cl)cc2)nc(O)cc1=O — higher, -0.536%
- Cc1nn(C)cc1C(=O)NNC(=S)Nc1ccc(Cl)cc1 — lower, -3.2%
- COc1ccc(Cl)cc1C(=O)NCc1cn(C)nc1C — lower, -4.09%
- CCc1ccccc1NC(=O)CN(c1ccc(OC)cc1OC)S(=O)(=O)c1ccccc1[N+](=O)[O-] — higher, 10.7%
- O=c1ccc2cc(S(=O)(=O)Nc3ccccc3F)ccc2o1 — lower, -3.48%
- Cc1ccc2c(c1)-c1c(ssc1=S)C(C)(C)N2C(=O)CN1C(=O)c2ccccc2C1=O — lower, -4.7%
- CCCCC1S/C(=N/N=C/c2cccs2)NC1=O (stereo not given) — lower, -2.78%
- Nc1ccc(-c2sc(N)nc2-c2ccccc2)cc1 — higher, 1.13%
- COc1cccc(OC)c1C(=O)N1CCN(Cc2cccnc2)CC1 — lower, -3.44%
- COc1cc(CNCCN(C)C)ccc1OCc1c(F)cccc1Cl — lower, -2.65%
- CCOC(=O)C1CCN(S(=O)(=O)c2ccc3c(c2)N(C(C)=O)CCO3)CC1 — higher, 2.65%
- Cc1cc(-c2cccs2)nc(-n2cccc2)n1 — higher, 16.4%
- CCCS(=O)(=O)Nc1ccc(-c2cn3c(n2)SCC3)cc1 — higher, 1.28%
- COCCNC(=O)CSc1nc2sccc2c(=O)n1-c1ccccc1 — lower, -7.71%
- O=C(NC1CCCC1)C(c1ccco1)N(C(=O)c1csnn1)c1ccccc1 (stereo not given) — lower, -5.09%
- NC(=O)C1CCCN(CC(=O)N2CCN(c3ccccc3)CC2)C1 (stereo not given) — lower, -4.9%
- CCOC(=O)C1CCN(S(=O)(=O)c2ccc3c(c2)N(C)C(=O)CC(=O)N3C)CC1 — lower, -2.95%
- COc1cc(C(=O)N2C(=O)c3cccc(N)c3C2=O)cc(OC)c1OC — higher, 2.15%
- COc1ccc2c(c1OC)C(=O)N(c1ncn[nH]1)C2 — higher, 2.6%
- CCOc1ccc(S(=O)(=O)Nc2ccc(OC)nc2)cc1 — lower, -3.62%
- CCOC(=O)C1=C(CSc2nnnn2C)N(C)C(=O)NC1c1ccccc1 (stereo not given) — lower, -4.86%
- Cc1cccnc1NC(=O)Cn1c(=O)oc2ccccc21 — higher, -0.475%
- Cc1nc(COc2cc3oc(=O)cc(C)c3cc2Cl)cs1 — higher, 5.56%
- O=C(CCc1ccccc1)Nc1ccnn1C1CCN(Cc2ccc(OCCO)cc2)CC1 — lower, -1.22%
- Cc1ccccc1-c1nc(CS(=O)(=O)CC(=O)NC(C)c2ccccc2)c(C)o1 (stereo not given) — higher, 1.09%
- C/C(=N/NS(=O)(=O)c1ccccc1)c1ccc(NC(=O)C(F)(F)F)cc1 — higher, 1.13%
- O=C(Nc1cccnc1)c1cc(Cl)ccc1Cl — higher, 1.75%
- O=C(Nc1ccncc1)c1ccc(Cl)c([N+](=O)[O-])c1 — lower, -2.17%
- COC(=O)c1cc(NC(=O)c2ccco2)ccc1N1CCOCC1 — lower, -1.96%
- O=C(NNC(=O)c1csc(-c2cccnc2)n1)Nc1ccc(Cl)cc1 — higher, 1.7%
- O=C(Nc1cccnc1)c1ccc(Cl)c([N+](=O)[O-])c1 — higher, 11.1%
- CN1CCN(S(=O)(=O)c2ccc(NC(=O)c3ccco3)cc2)CC1 — higher, 12%
- CCOC(=O)c1ccc(NC(=O)CNC(=O)c2ccco2)cc1 — higher, -0.716%
- COc1ccc(N2C(=O)/C(=C\c3ccco3)N=C2SCC(N)=O)cc1Cl — higher, 1.81%
- CCOc1ccccc1N1CCN(C(=S)Nc2ccc(S(N)(=O)=O)cc2)CC1 — lower, -1.52%
- Cc1ccc(C(CNC(=O)Nc2ccccc2)N2CCN(C)CC2)cc1 (stereo not given) — lower, -1.45%
- COC(=O)c1cc(S(=O)(=O)N2CCN(c3cc(C)ccc3C)CC2)c[nH]1 — higher, 1.68%

In the case of `Cc1ccc2nc(N3C(=O)C(O)=C(C(=O)c4ccco4)C3c3cccc(O)c3)sc2c1` (stereo not given), the max response was 23.5% (active).
In the case of `CCOC(=O)C1(Cc2cccc(OC)c2)CCCN(C(=O)CCSC)C1` (stereo not given), the max response was 28.4% (active).
With `CC(C)(CCl)C(=O)Nc1ccc(Sc2ccc(F)cc2)cc1` the max response was 31% (active).
In the case of `O=C(CCl)Nc1ccc(Sc2ccc(NC(=O)CCl)cc2)cc1`, the max response was 24.3% (active).
With `C/C(CC(=O)NC(C)(C)C)=N\NC(=O)c1ccco1` the max response was 40.4% (active).
In the case of `CCOC(=O)c1nn(-c2cccc(C)c2)cc1C(=O)c1ccccc1`, the max response was 43.2% (active).
With `Cn1ccc(NC(=O)Nc2ccc(Cl)cc2)n1` the max response was 36.8% (active).
With `Cc1nn(C)cc1CNC(=O)Nc1ccc(Cl)cc1` the max response was 21.8% (active).
With `Nc1ccc(-c2nnc(-c3ccccc3)o2)cc1` the max response was 51.7% (active).
In the case of `Nc1ccc(-c2nnc(-c3ccc(-c4ccccc4)cc3)o2)cc1`, the max response was 58% (active).
With `c1csc(-c2cn3c(n2)SCC3)c1` the max response was 22.4% (active).
With `COc1ccc2c(c1OC)C(=O)N(c1ccc(O)cc1)C2` the max response was 18.3% (active).
With `COC(=O)c1ccc(NC(=O)c2ccco2)cc1` the max response was 25.4% (active).
In the case of `Cc1ccnc(NC(=O)c2ccc(Cl)c([N+](=O)[O-])c2)c1`, the max response was 28.9% (active).
In the case of `O=C(Nc1ccc(Cl)cc1)Nc1ccc(Oc2cccnc2)nc1`, the max response was 46.4% (active).
With `C/C(=N\NS(=O)(=O)c1ccc(Cl)cc1)c1ccc(NC(=O)c2ccco2)cc1` the max response was 34.2% (active).
